Pf growth 96h: P. falciparum growth inhibition at 96 hours. 6.9% of 320,000 active. P. falciparum luciferase reporter growth, 96 h. Potency, µM (highest dose often 28.7 µM), for the others: at the top dose activity change, negative = inhibition, most hits filed as inhibitors; also: potency is read from the fitted curve at half-maximal effect; % is scaled to controls: 0 for no effect and ±100 for the full control effect
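96 h incubation, 37 C, 5% CO2, of luciferase-reporter P. falciparum-infected RBCs (2% hematocrit, 0.05% parasitemia final) with test compounds; endpoint luminescence.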
Shiga inhibitor: inhibitors of Shiga toxin in Vero cells. Vero cells, Shiga toxin protein synthesis inhibition reporter. inhibition, % at 38.7 µM. 9.2% of 290,000 active. AID 2315; in the data active = inhibition mostly above about 28%, no sharp cut-off; inactive = mostly below about 43%; also: 0% is about no effect
Pf growth 48h: P. falciparum growth inhibition at 48 hours (one generation) | P. falciparum luciferase growth in erythrocytes, 48 h | Potency, µM (highest dose often 28.7 µM), inactives show at the highest dose activity change, negative = inhibition, actives largely listed as inhibitors | 5.9% of 310,000 active; also: potency is read from the fitted curve at half-maximal effect; % is scaled to controls: 0 for no effect and ±100 for the full control effect
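A one-generation exposure of luciferase-tagged malaria parasites in RPMI 1640/Albumax erythrocyte culture, 37 C and 5% CO2. Inhibition is inferred from decreased luminescence after adding detection reagent.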
HCV inh: inhibitors of hepatitis C virus infection; Huh7.5.1 HCVcc-Cre infection, luciferase reporter, 44 h; 3.4% of 340,000 active; AID 651820; Potency, µM (highest dose often 41.8 µM), for inactives: at the top dose activity change, negative = inhibition, most hits filed as inhibitors; also: potency is read from the fitted curve at half-maximal effect; % is scaled to controls: 0 for no effect and ±100 for the full control effect
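Whole-lifecycle infectious HCVcc-Cre system; cells 1,000/well, compound then virus (~0.5 moi) added 4 h after plating, 44 h culture. Luciferase read 15 sec following 15 min substrate incubation, room temp.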
HCMV antiviral: blocks human cytomegalovirus replication; 4.5% of 410,000 active; AID 1259415; HFF cells, HCMV-luciferase reporter, 72 h; stronger effect = lower value; activity change, negative = inhibition, % at 57.5 µM; in the data active = activity change below about -60%; inconclusive = no clear call, values can overlap the other calls; inactive = above about -39%; also: % is scaled to controls: 0 for no effect and ±100 for the full control effect
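Compounds were evaluated in HFFs infected with an HCMV luciferase reporter virus (MOI 1 PFU/cell). Luciferase in lysates collected 72 h post infection served as the replication measure.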
Cycloheximide cs: affects cycloheximide protein synthesis inhibition readout, counter-screen; 12% of 300,000 active; AID 2314; max response, %; cell reporter, cycloheximide protein synthesis inhibition counterscreen; in the data active = max response mostly above about 13%, no sharp cut-off; inactive = mostly below about 14%; also: read at 38.3 µM for the half of the compounds with a filed dose; 0% is about no effect
* hit, by the source's call; ? = inconclusive; . = not tested or not shown; [ ] = another dose, or the depositor's remark. A selection: hits, their analogues and other compounds. The true share with any hit is near 21%. Unless noted, calls follow the shape of the dose curve; as a rule, active = well fitted inhibition curve with a large enough effect; inconclusive = small, poorly fitted or top-dose-only effect, or another doubt; inactive = no such curve, though single readings can be large or run the other way.

SMILES | Pf growth 96h | Shiga inhibitor | Pf growth 48h | HCV inh | HCMV antiviral | Cycloheximide cs
COCCCNC(=O)C[C@@H]1C[C@@]2(C(=O)OC)CCCCC=C2N(CCc2ccc(OC)c(OC)c2)C1=O | . | . | . | . | 4 | .
COc1cc(NC(=O)N2CCSc3ccccc32)cc(OC)c1OC | . | . | . | . | 0 | .
Cc1cc(C)cc(NC(=O)C(=O)NCCc2c[nH]c3ccccc23)c1 | 31% | 10 | 5% | -6% | 11 | 3
O=C(N/N=C/c1cc(O)ccc1Br)c1cccnc1 | 6% | 2 | 13µM* | ? | -38 | -3
Cc1ccc(CSCC(=O)Nc2cc(S(=O)(=O)N3CCOCC3)ccc2OC(C)C)cc1 | 6.6µM* | . | 10µM* | ? | -13 | .
OC1(c2ccccn2)COc2ccccc2O1 (stereo not drawn) | 87% | 32 | 29% | 2% | -9 | 24*
Cc1cccc(NC(=S)/N=C(\N)Nc2nc(C)c3ccc(C)cc3n2)c1 | ? | -11 | 13µM* | 2µM* | -33 | -1
Cn1c(=O)n(C)c2cc(/C=N/NC(=O)c3ccc(Cl)cc3)ccc21 | 2% | 10 | -16% | -3% | -8 | 1
COc1ccc(NC(=O)CN(C)C(=O)Cc2c[nH]c3ccccc23)cc1 | ? | . | ? | -17% | 28 | .
S=c1nc2ccccc2c2nc(-c3ccccc3)[nH]n12 | 46% | 22 | 4.7µM* | 18% | 81 | 2
O=C(Nc1ccc(NC(=O)c2ccccc2O)cc1)Nc1ccc(F)cc1F | ? | 6 | -29% | ? | ? | -2
COc1ccc(NC(=O)CSC2=NC(=O)CC(C)=N2)cc1 | 12µM* | -9 | 19% | 3% | -13 | -3
CC1(C)CC(NC(=O)C2CCC(=O)N(C3CC3)C2)CC(C)(C)C1 (stereo not drawn) | 8.3µM* | -2 | 8% | 22% | 23 | -1
COc1ccc(OC)c2sc(N(CCN(C)C)C(=O)/C=C/c3cccs3)nc12 | ? | -22 | ? | ? | -85* | -17
O=C(Nc1ccc(F)cc1)Nc1cccnc1Cl | 52% | 58* | 28% | -22% | 13 | 35*
Cc1cccc(-c2cnn(-c3ccccc3)c2N)c1 | 200% | 101* | 126% | -1% | 29 | 44*
NC(=O)c1c(NC(=S)Nc2ccc(F)cc2)sc2c1CCCC2 | 3% | 40 | 17% | -3% | ? | 18*
COc1ccccc1C(=O)NC(=S)Nc1ccc(N2CCN(C(=O)c3ccco3)CC2)cc1 | 5% | -4 | ? | 32µM* | 13 | 1
Cc1c(Br)cnn1C(C)C(=O)N1CCN(c2ccccc2F)CC1 (stereo not drawn) | -18% | . | ? | 18% | -20 | .
COc1cccc2cc(CC(=O)c3ccc(C)c(C)c3)c(=O)oc12 | ? | -7 | 11% | -29% | 26 | 11
Cc1cc(NC(=O)CSc2nncn2N)no1 | 3% | -8 | -8% | -1% | 37 | -6
Cc1cc(C)c2c(n1)nn1c(C)c(CCC(=O)NCc3ccc(Cl)cc3)c(C)nc21 | . | . | . | . | 13 | .
O=C(C1CCN(C2CCN(Cc3ccc4c(c3)CCO4)CC2)CC1)N1CCCC1 | 55% | -16 | 6% | ? | -20 | -3
COc1ccc2nc(NC(=O)c3ccco3)sc2c1 | -10% | 60* | 7% | -9% | 56 | 20*
COc1ccc2c(c1)c1c(c(=O)n(-c3ccc(F)c(Cl)c3)c(=O)n1CC(=O)N1CCCC1)n2C | . | . | . | . | 11 | .
SMILES | Pf growth 96h | Shiga inhibitor | Pf growth 48h | HCV inh | HCMV antiviral | Cycloheximide cs
COc1ccc(C2CC(c3ccccc3)=NN2S(=O)(=O)c2ccccc2)cc1 (stereo not drawn) | ? | 55* | ? | 13µM* | -40 | 34*
Cc1cc(C)nc(SCC(=O)N/N=C\C(Br)=C\c2ccccc2)n1 | 9% | -7 | 1% | ? | ? | 5
CN(C)c1ccncc1C(=O)Nc1ccc(F)cc1F | ? | 2 | 131% | 25% | -1 | 0
CCCCCCC(=O)Nc1nc(C)c(-c2csc(Nc3cc(OC)ccc3OC)n2)s1 | 7.4µM* | 18 | 7.4µM* | -9% | 3 | -3
CC(C)N(C(=O)CSc1nnc(NC(=O)c2cccs2)s1)C(C)C | 10µM* | -8 | ? | 6% | 48 | -3
O=C(c1ccc2c(=O)n3c(nc2c1)CCCCC3)N1CCN(c2ccc([N+](=O)[O-])cc2)CC1 | 15% | -12 | -17% | ? | -17 | -2
CSc1ccccc1NC(=O)COC(=O)c1cnc(C)cn1 | . | . | . | 8% | 3 | .
Brc1ccccc1-c1nnc(COc2cccc3cccnc23)o1 | . | 34 | -16% | -21% | 15 | 14
CCOC(=O)c1c(C)[nH]c(O)c1C=Nc1ccccc1 | ? | -8 | ? | -6% | 31 | -2
Cc1ccc(NC(=O)C(CC(C)C)NS(=O)(=O)c2ccc3c(c2)oc(=O)n3C)c(C)c1 (stereo not drawn) | . | . | . | . | -12 | .
COc1cc2c(c(OC)c1OC)-c1ccc(OC)c(=O)cc1[C@@H](N(C)CC#CCO)CC2 | 6% | -9 | ? | -22% | ? | -9
CCCC(C)C(=O)Nc1ccc(Cl)cc1Cl (stereo not drawn) | -12% | -6 | . | -22% | -78* | -1
C=CCc1ccc(OCC(O)COCC)c(OC)c1 (stereo not drawn) | 87% | 127* | 161% | ? | 122 | 36*
COc1ccc(/C=C/C(=O)N2CCN(c3ccccn3)CC2)cc1 | -12% | 30* | 8% | 18% | 15 | 24*
Cc1ccc(N(CC(=O)NCCc2ccccc2C)S(=O)(=O)N(C)C)cc1 | . | . | . | . | -13 | .
COc1cccc(N2CCN(C(=O)c3ccc(-c4ccccc4)cc3)CC2)c1 | ? | 1 | 16% | 1% | -35 | 1
CN(C)N=C1c2cc(S(=O)(=O)N(C)C)ccc2-c2ccc(S(=O)(=O)N(C)C)cc21 | 12µM* | 4 | 13µM* | ? | 0 | -3
Cn1c(=O)c2c(nc(CN3CCN(C(=O)c4ccco4)CC3)n2Cc2ccc(Cl)cc2)n(C)c1=O | 4%[5.75 µM] | 16 | 7.4µM* | -8% | 38 | -3
Cc1nc(S(=O)(=O)N2CCN(c3ccc(Cl)cc3)CC2)cn1C | . | . | . | . | -1 | .
CCOc1cccc(/C=N/N2C(C)CCCC2C)c1O (stereo not drawn) | -25% | 46 | -28% | -7% | -5 | 30*

Screens (PubChem BioAssay)
